What all share (assay): NCI-60 one-dose screen, 48 h (100 = growth as untreated, 0 = no growth, -100 = all killed)
The test system of one experiment is NCI-H23 lung. The note with it: 10 µM unless noted.
Another experiment deals with NCI-H226 lung. The note with it: 10 µM unless noted.
The next experiment has as its system NCI-H322M lung. Particulars: 10 µM unless noted.
The subject of the next experiment is HOP-62 NSCLC. Particulars: 10 µM unless noted.
For the next experiment, the system named is NCI-H460 lung. Particulars: 10 µM unless noted.
Another experiment deals with HOP-92 NSCLC. The note with it: 10 µM unless noted.
In another experiment the test system is NCI-H522 lung. Particulars: 10 µM unless noted.
The test system of another experiment is A549/ATCC NSCLC. Particulars: 10 µM unless noted.
The next experiment deals with 786-0 renal. Particulars: 10 µM unless noted.
The test system of another experiment is COLO 205 colon. Particulars: 10 µM unless noted.
The test system of a further experiment is DU-145 prostate. The note with it: 10 µM unless noted.
In a further experiment the test system is K-562 leukemia. The note with it: 10 µM unless noted.
The next experiment relates to MALME-3M melanoma. Particulars: 10 µM unless noted.
A further experiment concerns MDA-MB-231 breast. The note with it: 10 µM unless noted.
The test system of another experiment is RXF 393 renal. Particulars: 10 µM unless noted.
For another experiment, the system named is SF-268 CNS. The note with it: 10 µM unless noted.
For the next experiment, the system named is SF-295 CNS. Particulars: 10 µM unless noted.
Another experiment has as its system SF-539 CNS. The note with it: 10 µM unless noted.
Another experiment has as its system UACC-257 melanoma. Particulars: 10 µM.

Growth data for seven compounds are collected here from PubChem BioAssay (NCI).

The structures appear in SMILES notation. This is part of a sample that, as a whole, favours compounds with a hit. Of some 83,000 tested, about 20% had one in any assay.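 Interpretation: 100, growth as untreated; towards 0, rising growth inhibition; 0, no net growth; 0 to -100, cell death. Compounds scoring below 10 were considered active.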 A number with no mark means an inactive call. Activity calls are given as the source filed them.

`COc1ccc(C(=O)n2cc(C=O)c3ccccc32)cc1`: the growth was 101% with NCI-H23 lung; 96.7% in the experiment on NCI-H226 lung; 95.2% in the experiment with NCI-H322M lung; 124% in the experiment with HOP-62 NSCLC; 110% in the experiment on NCI-H460 lung; 83.1% in the experiment with HOP-92 NSCLC. Moreover, the growth with NCI-H522 lung was 98.6%; in the experiment with A549/ATCC NSCLC, 98.6%; in the experiment on 786-0 renal, 102%; in the experiment on COLO 205 colon, 114%; in the experiment with DU-145 prostate, 105%; in the experiment on K-562 leukemia, 82.1%. Also, the growth with MALME-3M melanoma is 93.2%; in the experiment on MDA-MB-231 breast, 91.8%; in the experiment on RXF 393 renal it was 106%; in the experiment on SF-268 CNS, 92.5%; in the experiment with SF-295 CNS, 99.6%; with SF-539 CNS, 89.2%. Moreover, the growth in the experiment with UACC-257 melanoma was 103%.

Turning to `CCc1ccc(NC(=O)N[C@@H](Cc2cc(F)cc(F)c2)C(=O)N[C@@H]2C(=O)N3CCC[C@H]3C(=O)N3CCO[C@H](C)[C@H]3C(=O)N[C@@H](CO)C(=O)N3C[C@H](C)C[C@H]3C(=O)O[C@H]2C)c(F)c1`, the growth was 35.4% in the experiment with NCI-H23 lung; 4.36% (active) with NCI-H226 lung; 50.8% in the experiment on NCI-H322M lung; 32.6% with HOP-62 NSCLC; 16.3% with NCI-H460 lung; -1.76% (active) in the experiment on HOP-92 NSCLC. The growth is 17.5% in the experiment with NCI-H522 lung; 26.9% in the experiment on A549/ATCC NSCLC; 39.8% with 786-0 renal; -42.7% (active) in the experiment on COLO 205 colon; 26.4% in the experiment on DU-145 prostate; 21.5% in the experiment on K-562 leukemia. In addition, the growth was 40.8% in the experiment on MALME-3M melanoma; 33.3% in the experiment on MDA-MB-231 breast; -5.23% (active) with RXF 393 renal; 32.4% with SF-268 CNS; 12.6% in the experiment on SF-295 CNS; 39.9% with SF-539 CNS. Further, the growth in the experiment with UACC-257 melanoma was 12.9%.

As to `CCC(CC)N1C(=O)/C(=c2\sc3n(c2=O)C2C(NN=3)N(CC)C(=O)N2CC)c2ccccc21` (stereo not drawn), the growth in the experiment on NCI-H23 lung is 7.64% (active); in the experiment with NCI-H226 lung, 53.6%; in the experiment on NCI-H322M lung it was 61%; in the experiment with HOP-62 NSCLC, 29.6%; in the experiment on NCI-H460 lung, 4.83% (active); in the experiment with HOP-92 NSCLC, 86.7%. In addition, the growth in the experiment on NCI-H522 lung is 20.1%; in the experiment on A549/ATCC NSCLC, 26%; with 786-0 renal it was 34.9%; with COLO 205 colon it was -13.2% (active); with DU-145 prostate it was 7.43% (active); in the experiment on K-562 leukemia it was 9.31% (active). The growth was 70% in the experiment with MALME-3M melanoma; 32.8% in the experiment on MDA-MB-231 breast; 9.61% (active) in the experiment with RXF 393 renal; 35.7% in the experiment on SF-268 CNS; 7.59% (active) in the experiment on SF-295 CNS; 3.34% (active) in the experiment on SF-539 CNS. In the experiment on UACC-257 melanoma, the growth was 69.6%.

In the case of `CS(=O)(=O)c1ccc(-c2nn(-c3ccccc3)cc2/C=N/NC(=O)c2ccncc2)cc1`, the growth with NCI-H23 lung was 97.5%; with NCI-H226 lung it was 110%; in the experiment on NCI-H322M lung it was 96.9%; with HOP-62 NSCLC, 105%; in the experiment with NCI-H460 lung, 114%; with HOP-92 NSCLC, 96.3%. Besides, the growth in the experiment with NCI-H522 lung is 84.7%; with A549/ATCC NSCLC, 102%; in the experiment with 786-0 renal it was 82.6%; with COLO 205 colon, 110%; with DU-145 prostate, 88.8%; in the experiment with K-562 leukemia, 62.5%. The growth is 95.5% in the experiment on MALME-3M melanoma; 104% in the experiment on MDA-MB-231 breast; 78.2% with RXF 393 renal; 101% in the experiment with SF-268 CNS; 102% with SF-295 CNS; 101% in the experiment on SF-539 CNS. In addition, the growth in the experiment on UACC-257 melanoma was 96.7%.

On to `CN1C(=O)N(C)C2C1NN=c1s/c(=C\c3ccccn3)c(=O)n12` (stereo not drawn), for which the growth in the experiment with NCI-H23 lung was 99.1%; in the experiment with NCI-H226 lung, 99.7%; with NCI-H322M lung it was 99.6%; in the experiment with HOP-62 NSCLC, 100%; in the experiment with NCI-H460 lung it was 108%; with HOP-92 NSCLC, 96.6%. The growth with NCI-H522 lung was 93.4%; in the experiment on A549/ATCC NSCLC, 99.8%; with 786-0 renal, 101%; with COLO 205 colon it was 110%; in the experiment with DU-145 prostate, 108%; in the experiment on K-562 leukemia it was 93.9%. Further, the growth in the experiment with MALME-3M melanoma is 92.7%; with MDA-MB-231 breast, 98%; in the experiment on RXF 393 renal, 102%; in the experiment with SF-268 CNS, 99.9%; in the experiment on SF-295 CNS, 99.8%; in the experiment with SF-539 CNS, 96.3%. The growth in the experiment with UACC-257 melanoma is 96.4%.

Regarding `NS(=O)(=O)c1ccc(Nc2nc(N/N=C/c3ccc(C(F)(F)F)cc3)nc(Nc3ccccc3)n2)cc1`, the growth in the experiment on NCI-H23 lung was 52.8%; in the experiment on NCI-H226 lung, 36.7%; with NCI-H322M lung, 52.6%; with HOP-62 NSCLC, 38%; in the experiment with NCI-H460 lung, 14.6%; with HOP-92 NSCLC, 57.4%. The growth in the experiment with NCI-H522 lung was 38%; with A549/ATCC NSCLC, 27.6%; with 786-0 renal, -3.55% (active); with COLO 205 colon, 29.3%; in the experiment on DU-145 prostate it was 39.3%; in the experiment with K-562 leukemia, 17.5%. In addition, the growth with MALME-3M melanoma is 22.4%; with MDA-MB-231 breast it was 26.1%; with RXF 393 renal, -39.5% (active); in the experiment on SF-268 CNS, 50.4%; with SF-295 CNS, 4.66% (active); in the experiment on SF-539 CNS it was 23.8%. The growth in the experiment with UACC-257 melanoma was 39.6%.

`CNC(=O)c1cc(N2CCc3cc(NC(=O)Nc4ccc(Cl)c(Cl)c4)ccc32)ccn1`: the growth in the experiment with NCI-H23 lung was 95.9%; with NCI-H226 lung, 95.9%; with NCI-H322M lung it was 98.6%; with HOP-62 NSCLC, 87%; with NCI-H460 lung, 82.5%; with HOP-92 NSCLC it was 88.9%. Moreover, the growth with NCI-H522 lung was 68.5%; in the experiment on A549/ATCC NSCLC, 76.3%; with 786-0 renal, 67.2%; with COLO 205 colon it was 77.3%; in the experiment on DU-145 prostate, 97.1%; with K-562 leukemia, 78.2%. Besides, the growth with MALME-3M melanoma is 68.3%; in the experiment on MDA-MB-231 breast, 90.9%; with RXF 393 renal it was -2.71% (active); in the experiment on SF-268 CNS, 104%; in the experiment on SF-295 CNS it was 71.9%; in the experiment with SF-539 CNS, 55.7%. Further, the growth with UACC-257 melanoma was 79.8%.
